Tau fluor counter – Counterscreen qHTS for Inhibitors of Tau Fibril Formation, Fluorescence Polarization | tau K18 P301L Alexa594 fluorescence, heparin fibrillization | Potency, µM (top dose mostly 57.7 µM) | hit rate 0.93% among 280,000 | AID 1463, 2008; note: nearly all actives have a fitted effect of over 55% in size
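Human K18 P301L tau (15 uM unlabeled plus 0.24 uM Alexa 594-labeled, final) in 100 mM sodium acetate pH 7 was mixed with compound and 20 uM heparin and incubated 6 hr at 37 C.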
TexasRed fluor – Total Fluorescence Counterscreen for Inhibitors of the Interaction of Thyroid Hormone Receptor and Steroid Receptor Coregulator 2; TRb/SRC2 Texas Red total fluorescence interference; Potency, µM (top dose mostly 106 µM); hit rate 0.29% among 280,000; active = well fitted curve in either direction with a large enough effect; inconclusive = small, poorly fitted or top-dose-only effect
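Human TRb ligand-binding domain at 0.6 uM with 20 nM Texas Red SRC2 peptide in Tris buffer containing 1 uM T3 and 5% DMSO, incubated with compound 5 h at ambient temperature. Total fluorescence (555/632 nm) calculated as parallel + 2 × perpendicular.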
Tau fibril FP – qHTS for Inhibitors of Tau Fibril Formation, Fluorescence Polarization | Potency, µM (highest dose often 57.7 µM), usual class: inhibitors | AID 1468, 2008 | Microtubule-associated protein tau (Homo sapiens), P10636 | hit rate 0.39% among 280,000 | K18 P301L tau heparin fibrillization, Alexa594 FP, 6 h; note: nearly all actives have a fitted effect of over 55% in size
Target sequence (P10636 561-689 P618L limits assumed): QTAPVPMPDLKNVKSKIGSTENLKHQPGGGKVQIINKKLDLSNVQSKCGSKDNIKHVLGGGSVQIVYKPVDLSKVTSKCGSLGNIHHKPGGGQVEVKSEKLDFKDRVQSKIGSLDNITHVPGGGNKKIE
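K18 P301L tau (15 uM unlabeled/0.24 uM Alexa 594-labeled, final) + compound + heparin 20 uM final; 100 mM NaOAc pH 7; 6 hr 37 C; ThT 30 uM final added, 1 hr RT; FP ex 555/em 632 nm.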
TRb SRC2 PPI – qHTS for Inhibitors of the Interaction of Thyroid Hormone Receptor and Steroid Receptor Coregulator 2; Thyroid hormone receptor beta (Homo sapiens), P10828; TRbeta-SRC2 peptide binding, fluorescence polarization; receptor liganded with 1 µM T3; Potency, µM (highest dose often 106 µM), actives largely listed as inhibitors; hit rate 0.065% among 280,000; AID 1469, 2008; note: nearly all actives have a fitted effect of over 50% in size
Target sequence (P10828 whole entry, looked up): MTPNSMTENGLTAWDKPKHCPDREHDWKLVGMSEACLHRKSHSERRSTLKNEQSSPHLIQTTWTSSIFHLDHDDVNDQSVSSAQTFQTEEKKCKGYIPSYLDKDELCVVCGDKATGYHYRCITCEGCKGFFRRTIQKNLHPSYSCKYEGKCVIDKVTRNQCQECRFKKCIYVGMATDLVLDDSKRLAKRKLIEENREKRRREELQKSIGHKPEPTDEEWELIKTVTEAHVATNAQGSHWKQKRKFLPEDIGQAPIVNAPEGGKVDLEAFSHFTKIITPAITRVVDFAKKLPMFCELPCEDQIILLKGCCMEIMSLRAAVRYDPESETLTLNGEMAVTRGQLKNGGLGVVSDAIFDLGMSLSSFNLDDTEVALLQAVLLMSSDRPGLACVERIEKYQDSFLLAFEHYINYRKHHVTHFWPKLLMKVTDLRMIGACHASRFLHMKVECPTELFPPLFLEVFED
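Human TRb LBD (0.6 uM) plus Texas Red-labeled SRC2 peptide (20 nM), 1uM T3, 5% DMSO, 5 hr at ambient temperature. Decreased polarization (555/632 nm) flags inhibition; data normalized to free and bound peptide controls.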
Tau fibril ThT – qHTS for Inhibitors of Tau Fibril Formation, Thioflavin T Binding; recombinant tau K18 P301L (four-repeat tau fragment), heparin-induced fibrillization, ThT fluorescence; Potency, µM (titrated, usually from 57.4 µM), usual class: inhibitors; Microtubule-associated protein tau (Homo sapiens), P10636; hit rate 2.1% among 270,000; AID 1460, 2008; note: nearly all actives have a fitted effect of over 55% in size
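Recombinant human tau K18 fragment […] carrying P301L, 15 uM unlabeled plus 0.24 uM Alexa 594-labeled, was fibrillized with 20 uM heparin in 100 mM sodium acetate pH 7 for 6 hr at 37 C; 30 uM ThT fluorescence read after 1 hr.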
Of the large screens only hits and unclear results are named; the others gave an inactive call; [ ] = another dose, or the depositor's remark. Rows were chosen to be rich in hits. Some 3.1% of all compounds tested hit in one or more screens of this group. Unless noted, calls come from the whole dose curve; as a rule, active = well fitted curve in the direction sought with a large enough effect; inconclusive = small, poorly fitted or top-dose-only effect, or another doubt; inactive = no such curve, though single readings can be large; an effect the other way counts as inactive or inconclusive.

Cc1ccc(N2C(=O)CC(Sc3ccccc3C(=O)O)C2=O)c([N+](=O)[O-])c1 (stereo unspecified)	Tau fibril ThT inconclusive
Cc1ccc(N(C)C(=O)CN2C(=O)CCc3cc(S(=O)(=O)N4CCOCC4)ccc32)cc1	none
NC(=O)Nc1ccc(Nc2ccccc2)cc1	Tau fluor counter inconclusive, Tau fibril ThT inconclusive
CC(=O)NC(CCS(C)(=O)=O)C(=O)Nc1cc(Cl)ccc1Cl (stereo unspecified)	none
Nc1ccc(Oc2ccc3nc(-c4ccccc4)c(-c4ccccc4)nc3c2)cc1	Tau fluor counter 14.1µM[quencher]
O=[N+]([O-])c1cc2oc3c(c2c(C=NCc2ccncc2)c1O)CCCC3	Tau fluor counter inconclusive, Tau fibril FP inconclusive, Tau fibril ThT 10µM
COc1cccc(NC2=C(C#N)C(=O)NC(c3cccc(OC)c3O)S2)c1 (stereo unspecified)	Tau fibril FP inconclusive, Tau fibril ThT 31.6µM
COc1cccc(-c2nc(SCC(=O)Nc3ccc4c(c3)OCO4)c(-c3ccccc3)[nH]2)c1	Tau fluor counter 7.9µM[quencher], Tau fibril ThT inconclusive
N#CC1CC(c2ccc([N+](=O)[O-])cc2)=NN1c1ccc([N+](=O)[O-])cc1 (stereo unspecified)	Tau fluor counter inconclusive, Tau fibril ThT 3.2µM
CCN(CC)C(=O)CSc1nc2cc3c(cc2c(=O)n1CCCCCC(=O)NCCc1ccc(OC)c(OC)c1)OCO3	TexasRed fluor inconclusive
CCCCNC(=O)C1CCCN(S(=O)(=O)CCC)C1 (stereo unspecified)	none
Cc1ccc(-c2nc3c4ccccc4n(CC(=O)NCc4ccc(F)cc4)c(=O)n3n2)cc1	none
O=C(CCN1C(=O)/C(=C/C=C/c2ccccc2)SC1=S)Nc1cccnc1	Tau fibril ThT inconclusive
Cc1cc(=O)oc2cc(NC(=O)CC(N)C(=O)O)ccc12 (stereo unspecified)	none (no result: Tau fluor counter, Tau fibril FP, Tau fibril ThT)
O=C(Cc1cccs1)N/N=C/C=C/c1ccco1	Tau fluor counter inconclusive, Tau fibril FP inconclusive, Tau fibril ThT 25µM
CCOC(=O)C1(C)C=C(Nc2ccc(OC)cc2)C(=O)N1c1ccc(OC)cc1 (stereo unspecified)	none
COc1ccc(Nc2nc(-c3ccc(C)cc3)nc3ccccc23)c(OC)c1	Tau fluor counter 7.9µM[quencher], Tau fibril ThT inconclusive
CSc1ccc(C(=O)C2CCCN(C(=O)c3ccc4c(c3)no[n+]4[O-])C2)cc1 (stereo unspecified)	Tau fluor counter inconclusive, Tau fibril FP inconclusive, Tau fibril ThT 28.2µM
COc1ccc(-c2noc(CSc3nnc(Cc4ccccc4)n3-c3cccc(C)c3)n2)cc1OC	Tau fibril ThT inconclusive
Cc1cc(C)c2oc(-c3cccc(NC(=O)COc4ccc([N+](=O)[O-])cc4)c3)nc2c1	Tau fibril FP inconclusive, Tau fibril ThT inconclusive
COC(=O)c1c(-c2cccs2)csc1NC(=O)c1ccc(C(C)(C)C)cc1	Tau fibril FP 22µM, Tau fibril ThT 25µM
CC(C)N(Cc1ccccc1)C(=O)CN1C(=O)CSc2ccc(S(=O)(=O)N3CCCC3)cc21	none
O=C1OC(Nc2ccc3c(c2)OCO3)c2ccccc21 (stereo unspecified)	Tau fluor counter inconclusive, Tau fibril FP inconclusive, Tau fibril ThT 12.6µM
CN1CCc2cc(O)c(O)cc2C1Cc1ccc(O)c(O)c1 (stereo unspecified)	none (no result: Tau fluor counter, Tau fibril FP, Tau fibril ThT)
Cc1ccc(C(=O)c2ccccc2C(=O)OCC(=O)Nc2cccc([N+](=O)[O-])c2)cc1	Tau fluor counter 16µM[quencher], Tau fibril FP inconclusive
COc1cc(OC)c(NC(=O)Nc2cc(C)on2)cc1Cl	none (no result: Tau fluor counter, Tau fibril FP, Tau fibril ThT)
CCCn1nnc(NC(=O)/C=C/c2ccccc2)n1	none
COc1ccc(-c2cc(C(F)(F)F)n3nc(C(=O)Nc4cc(Cl)cc(Cl)c4)cc3n2)cc1	none
COC(=O)C1C(O)C(C)C(O)C(C)(O)/C=C\C=C(/C)C(=O)Nc2c(C)c(OC(C)=O)c3c(c2O)C(=O)C(C)=C2OCOC(=C23)/C(C)=C/C(C)(O)C(O)C(C)C1O (stereo unspecified)	Tau fluor counter 4µM[quencher], Tau fibril FP inconclusive (no result: Tau fibril ThT)
Cc1ccc(C)c(S(=O)(=O)Nc2cc(SCC(=O)O)c(O)c3ccccc23)c1	Tau fluor counter inconclusive, Tau fibril FP 7.94µM, TRb SRC2 PPI inconclusive, Tau fibril ThT 3.55µM
CC(=O)N(Cc1ccc(F)cc1)C1=C(NCc2ccccc2)C(=O)c2ccccc2C1=O	Tau fluor counter inconclusive, Tau fibril ThT 28µM
CC(=O)Oc1cc2c3c(c1)/C(=C1/SC(=S)NC1=O)C(=O)N3C(C)(C)C=C2C	Tau fluor counter 7.1µM[quencher], Tau fibril FP inconclusive, Tau fibril ThT 7.1µM
CCOC(=O)c1cc2c(ccn2C)n1CC(=O)N(C)C	none
CCN(CC)CCNC(=O)c1cc2c(=O)[nH]c3ccc(C)cc3c2s1	none
O=C(Cc1ccc(Cl)cc1Cl)Nc1ccc(OC(F)F)c(Cl)c1	Tau fibril FP inconclusive
CN(C)c1ccc(C(=O)Nc2sc(Nc3ccccc3)nc2C(N)=O)cc1	Tau fluor counter 11µM[quencher], Tau fibril ThT 1.1µM
Oc1[nH]c2ccc(Br)cc2c1N=NC(=S)N1CCOCC1	Tau fluor counter inconclusive, Tau fibril ThT 10µM
Nc1nc(-c2ccc(Cl)cc2)c(N=Nc2ccc(S(=O)(=O)N3CCOCC3)cc2)s1	Tau fluor counter 11µM[quencher], Tau fibril FP inconclusive, Tau fibril ThT 14µM
CCOC(=O)c1cc(C#N)c(SCC(=O)OC)[nH]c1=O	Tau fibril ThT inconclusive
O=Cc1ccc(Sc2nnc(-c3ccccc3)o2)c([N+](=O)[O-])c1	Tau fluor counter 15.8µM[quencher], Tau fibril FP inconclusive, Tau fibril ThT 17.8µM
Nc1nc(Nc2cccc(Cl)c2)sc1C(=O)c1ccc(F)cc1	Tau fluor counter 8.91µM[quencher], Tau fibril FP inconclusive, Tau fibril ThT inconclusive
COCCOCCOCCOC	none (no result: Tau fluor counter, Tau fibril FP, Tau fibril ThT)
CCN(CC)S(=O)(=O)c1ccc(C(=O)NCCc2cc3c(OC)ccc(OC)c3[nH]c2=O)cc1	none
O=C(CSc1n[nH]c(-c2ccccc2Cl)n1)NCCc1ccccc1	none
NC1=Nc2cccc3cccc1c23	Tau fibril ThT inconclusive
CCn1c2ccccc2c2cc(/C=N/NC(=O)c3cc(O)cc(O)c3)ccc21	none
COc1ccc(Nc2sc(C(=O)Nc3cccc(Cl)c3)c(N)c2C(=O)Nc2ccccc2OC)cc1	Tau fluor counter 11µM[quencher], Tau fibril ThT inconclusive
CCc1nnc(NC(=O)CSc2nc3c(cc2C#N)CCC3)s1	Tau fibril ThT 2µM
COc1ccc(Nc2cc(C)c3c(O)cccc3n2)cc1	Tau fluor counter inconclusive, Tau fibril FP inconclusive (no result: Tau fibril ThT)
